Among the data in PubChem BioAssay (NCATS) are Potency values, retold here.

SMILES strings stand for the structures. Results filed as inconclusive are left out. A call without a number means that no potency is given here. Activity calls are given as the source filed them. Calls follow the shape of the dose curve; as a rule, active = well fitted inhibition curve with a large enough effect; inconclusive = small, poorly fitted or top-dose-only effect; inactive = flat fitted curve, though single readings scatter. Where a SMILES comes first, the peptide text is derived from it. [ ]: non-standard residue; d: D form. pGlu = O=C1CC[C@@H](C(=O)O)N1
Potency is read from the fitted curve at half-maximal effect.

Voltage-gated inwardly rectifying potassium channel KCNH2 (Homo sapiens), sequence (Q12809 whole entry, looked up): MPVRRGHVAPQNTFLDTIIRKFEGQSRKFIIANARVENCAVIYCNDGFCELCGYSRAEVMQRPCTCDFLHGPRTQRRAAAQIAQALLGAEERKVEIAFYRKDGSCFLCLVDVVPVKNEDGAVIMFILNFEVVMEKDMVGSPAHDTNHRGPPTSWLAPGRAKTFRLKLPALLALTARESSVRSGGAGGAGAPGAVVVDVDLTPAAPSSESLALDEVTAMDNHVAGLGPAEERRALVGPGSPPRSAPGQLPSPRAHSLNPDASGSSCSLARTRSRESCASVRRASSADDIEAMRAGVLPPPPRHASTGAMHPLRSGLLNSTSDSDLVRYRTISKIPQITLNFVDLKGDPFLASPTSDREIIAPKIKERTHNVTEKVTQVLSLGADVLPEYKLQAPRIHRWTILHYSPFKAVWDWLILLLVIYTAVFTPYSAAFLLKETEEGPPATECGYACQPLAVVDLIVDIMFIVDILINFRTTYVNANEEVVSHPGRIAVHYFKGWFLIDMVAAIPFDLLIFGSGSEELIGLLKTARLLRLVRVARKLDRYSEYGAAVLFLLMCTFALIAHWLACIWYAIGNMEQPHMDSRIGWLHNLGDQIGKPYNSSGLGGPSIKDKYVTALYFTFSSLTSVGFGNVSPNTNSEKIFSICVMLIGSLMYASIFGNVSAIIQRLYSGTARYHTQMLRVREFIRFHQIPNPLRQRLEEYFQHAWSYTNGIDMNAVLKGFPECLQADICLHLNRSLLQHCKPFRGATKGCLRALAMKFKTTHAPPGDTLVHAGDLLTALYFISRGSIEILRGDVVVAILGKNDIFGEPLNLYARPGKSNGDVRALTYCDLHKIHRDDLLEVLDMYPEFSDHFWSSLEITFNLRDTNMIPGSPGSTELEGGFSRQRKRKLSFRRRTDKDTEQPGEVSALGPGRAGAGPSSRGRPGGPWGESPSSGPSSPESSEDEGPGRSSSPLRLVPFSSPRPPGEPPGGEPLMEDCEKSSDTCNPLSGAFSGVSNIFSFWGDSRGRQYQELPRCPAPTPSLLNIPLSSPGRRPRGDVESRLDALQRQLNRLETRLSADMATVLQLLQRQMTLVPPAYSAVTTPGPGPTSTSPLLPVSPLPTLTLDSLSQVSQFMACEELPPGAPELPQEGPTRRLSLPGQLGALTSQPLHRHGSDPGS

In this experiment the target is Voltage-gated inwardly rectifying potassium channel KCNH2 (Homo sapiens) (UniProt Q12809). Description: qHTS Assay for Small Molecule Inhibitors of the Human hERG Channel Activity (AID 588834).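 Also: lower thallium flux fluorescence means stronger hERG block; nearly all actives have a fitted effect of over 50% in size.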 The following applies: U2OS BacMam hERG, FluxOR thallium flux fluorescence; series mostly up to 46.1 µM. The method in brief:
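Step 1: BacMam hERG transduction of U2OS, 4 hrs RT. Step 2: overnight 37 °C, plate 2000 cells/well, 4 hr. Step 3: FluxOR load, compound 10 min, stimulate, read fluorescence.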
For orientation: In qHTS, concentration-response curves come from the screen itself.
For `C#C[C@]1(O)CC[C@H]2[C@@H]3CCC4=C(CCC(=O)C4)[C@H]3CC[C@@]21C`, the Potency result was “inactive”.
For `CCOC(=O)Oc1c(OC)cc(C(=O)O[C@@H]2C[C@@H]3CN4CCc5c([nH]c6cc(OC)ccc56)[C@H]4C[C@@H]3[C@H](C(=O)OC)[C@H]2OC)cc1OC`, the Potency was 2240 nM (active).
For `CC(=O)OCC(=O)[C@@]1(O)CC[C@H]2[C@@H]3CCC4=CC(=O)CC[C@]4(C)C3=CC[C@@]21C`, the Potency entry is “inactive”.
Under `C[C@@H]1C[C@H]2[C@@H]3C[C@H](F)C4=CC(=O)C=C[C@]4(C)[C@@]3(Cl)[C@@H](O)C[C@]2(C)[C@H]1C(=O)COC(=O)C(C)(C)C` stands “inactive”.
On to `CO[C@H]1C=CO[C@@]2(C)Oc3c(C)c(O)c4c(O)c(cc(O)c4c3C2=O)NC(=O)/C(C)=C\C=C/[C@H](C)[C@H](O)[C@@H](C)[C@@H](O)[C@@H](C)[C@H](OC(C)=O)[C@@H]1C`, for which the Potency entry is “inactive”.
`CC(C)(C)c1ccc(CN2CCN(C(c3ccccc3)c3ccc(Cl)cc3)CC2)cc1` (stereo unspecified): the Potency was 2820 nM (active).
`CC(C)[C@@H]1CC[C@@H](C)C[C@H]1O`: the Potency entry was “inactive”.
As for `CC(C)N1CCN(c2ccc(OC[C@H]3CO[C@](Cn4cncn4)(c4ccc(Cl)cc4Cl)O3)cc2)CC1`, the Potency was 8910 nM (active).
Take `C=Cc1c(C)c2cc3nc(cc4[nH]c(cc5nc(cc1[nH]2)C(C)=C5CCC(=O)OC)c(CCC(=O)O)c4C)[C@@]1(C)C3=CC=C(C(=O)OC)[C@H]1C(=O)OC`: the Potency result was “inactive”.
Take `CCCCCCCCCCCCCCCCCCOCC(COP(=O)([O-])OCC[N+](C)(C)C)OC` (stereo unspecified): the Potency entry is “inactive”.
Next, `CCN(CC)C(=S)S`: “inactive”; `CC(=O)N[C@@H](C=O)[C@@H](O)[C@H](O)[C@H](O)CO`: “inactive”.
For the molecule `CC1(C)C(\C=C/C=C\C=C/C=C2/N(CCCCS(=O)(=O)O)c3ccc4ccccc4c3C2(C)C)=[N+](CCCCS(=O)(=O)[O-])c2ccc3ccccc3c21`, the Potency entry was “inactive”.
Turning to `CC[C@H](C)[C@H](NC(=O)[C@H](Cc1ccccc1)NC(=O)[C@H](C)NC(=O)[C@H](CC(=O)O)NC(=O)[C@H](CCCCN)NC(=O)[C@H](CO)NC(=O)[C@@H]1CCCN1C(=O)[C@@H]1CCC(=O)N1)C(=O)NCC(=O)N[C@@H](CC(C)C)C(=O)N[C@@H](CCSC)C(N)=O` ([pGlu]PSKDAFIGLM-NH2), the Potency entry is “inactive”.
Next, `C=C[C@]1(C)C[C@@H](OC(=O)CSCCN(CC)CC)[C@]2(C)[C@H](C)CC[C@]3(CCC(=O)[C@H]32)[C@@H](C)[C@@H]1O`: 2240 nM (active); `NC(N)=NCC1COC2(CCCCC2)O1` (stereo unspecified): “inactive”.
